Entries with a potency or affinity are not part of this list. Values without a mark were called inactive.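 How the source made its calls: active means in all runs, an absorbance decrease of 25% or more of the average positive control decrease; inconclusive means runs conflict, with both active and inactive results; inactive means all runs inactive, opposite-direction effects included.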

The assay deals with Protein disulfide-isomerase A6 (Homo sapiens) (UniProt Q15084). The assay can be described thus: inhibitors of ERp5-mediated insulin aggregation, dose response, biochemical, turbidity, absorbance 650 nm, cherry-picked samples (AID 720566). The following applies: Recombinant ERp5 insulin aggregation; series mostly up to 35 µM; activity change, negative = inhibition: at the top concentration.
Chain of Protein disulfide-isomerase A6 (Homo sapiens) (Q15084 whole entry, looked up): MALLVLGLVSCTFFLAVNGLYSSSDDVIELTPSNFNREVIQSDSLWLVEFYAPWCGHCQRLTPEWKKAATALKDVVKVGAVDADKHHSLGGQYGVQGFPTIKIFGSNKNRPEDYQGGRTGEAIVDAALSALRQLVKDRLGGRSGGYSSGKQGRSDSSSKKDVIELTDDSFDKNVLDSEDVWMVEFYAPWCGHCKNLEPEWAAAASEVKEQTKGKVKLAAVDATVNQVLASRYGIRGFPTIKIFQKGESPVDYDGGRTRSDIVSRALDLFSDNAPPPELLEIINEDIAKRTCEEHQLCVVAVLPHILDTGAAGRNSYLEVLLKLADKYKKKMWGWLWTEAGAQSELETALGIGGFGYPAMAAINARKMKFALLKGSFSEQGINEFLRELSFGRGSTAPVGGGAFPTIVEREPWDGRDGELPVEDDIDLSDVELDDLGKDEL
Turning to `CCn1nc(/C=C/c2ccccc2)nc2c(=O)n(C)c(=O)nc1-2`, the “activity change, negative = inhibition” value is -22%. The figure for `COc1ccc(C#Cc2ccc([C@H]3[C@H](CO)N4CCCCN(C(=O)Cc5cccnc5)C[C@@H]34)cc2)cc1` is -9.93%; for `C[C@H](CO)N1C[C@H](C)[C@@H](CN(C)C(=O)Oc2ccc3ccccc3c2)OCc2cn(nn2)CCCC1=O` it is -4.28%. The result for `Cc1cc(OCC(=O)NCc2ccc(S(N)(=O)=O)cc2)c2c3c(c(=O)oc2c1)CCC3` reads 9.4%.

These data come from PubChem BioAssay AID720566 (Broad Institute, 2013).
